Data from ChEMBL document CHEMBL4808148, “HDAC6 screening dataset using tau-based substrate in an enzymatic assay yields selective inhibitors and activators” (2021).
Values joined by “and” are separate entries in the source; they are usually repeats but may differ in a detail not shown here. Identical values can stand only once. Out of some 5,600 compounds screened, about 390 (7%) showed an effect of 50% or more. Only a selection was taken, and strong results are over-represented in it overall.

Each compound was assayed against T1, Protein deacetylase HDAC6 (Homo sapiens) (UniProt Q9UBN7). Settings: at 10 µM.
T1 sequence (whole entry): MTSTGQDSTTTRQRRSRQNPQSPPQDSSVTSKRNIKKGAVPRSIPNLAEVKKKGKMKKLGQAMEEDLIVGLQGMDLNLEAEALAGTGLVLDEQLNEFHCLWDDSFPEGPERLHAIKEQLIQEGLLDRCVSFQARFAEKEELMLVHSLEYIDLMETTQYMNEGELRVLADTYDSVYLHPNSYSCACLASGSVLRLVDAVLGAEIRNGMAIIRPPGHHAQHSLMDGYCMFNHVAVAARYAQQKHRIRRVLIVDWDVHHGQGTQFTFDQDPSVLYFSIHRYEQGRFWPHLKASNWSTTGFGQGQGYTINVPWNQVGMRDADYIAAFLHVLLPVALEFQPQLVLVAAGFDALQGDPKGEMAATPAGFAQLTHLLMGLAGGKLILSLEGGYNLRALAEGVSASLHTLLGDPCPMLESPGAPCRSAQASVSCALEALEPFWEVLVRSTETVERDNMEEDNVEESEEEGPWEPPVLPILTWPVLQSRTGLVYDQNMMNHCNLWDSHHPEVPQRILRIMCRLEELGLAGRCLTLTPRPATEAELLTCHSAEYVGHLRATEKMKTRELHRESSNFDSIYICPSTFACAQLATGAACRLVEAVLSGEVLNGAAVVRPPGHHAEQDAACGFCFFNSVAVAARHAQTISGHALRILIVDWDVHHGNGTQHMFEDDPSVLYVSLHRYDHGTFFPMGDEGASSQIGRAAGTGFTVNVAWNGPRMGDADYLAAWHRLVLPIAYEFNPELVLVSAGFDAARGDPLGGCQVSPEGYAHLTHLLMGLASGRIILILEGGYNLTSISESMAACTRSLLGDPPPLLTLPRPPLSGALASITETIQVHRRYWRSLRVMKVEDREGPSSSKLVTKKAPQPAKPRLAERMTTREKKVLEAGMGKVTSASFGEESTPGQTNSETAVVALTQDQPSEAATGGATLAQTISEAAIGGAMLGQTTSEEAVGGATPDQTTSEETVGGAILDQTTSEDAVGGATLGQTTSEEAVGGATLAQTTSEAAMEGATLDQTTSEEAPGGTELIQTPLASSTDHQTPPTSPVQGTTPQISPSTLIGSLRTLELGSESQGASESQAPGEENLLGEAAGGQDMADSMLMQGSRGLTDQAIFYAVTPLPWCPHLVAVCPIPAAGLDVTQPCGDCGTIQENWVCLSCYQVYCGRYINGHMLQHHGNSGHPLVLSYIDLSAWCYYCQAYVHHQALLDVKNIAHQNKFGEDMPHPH

SMILES | inhibition
CCc1c(-c2ccccc2)c(-c2ccccc2)nn1-c1ccccc1-c1cccc(OCC(=O)O)c1 | 10.2%
C/C=C\C1=C(C(=O)O)N2C(=O)C(NC(=O)C(N)c3ccc(O)cc3)C2SC1 (centres undefined) | -7.76%
CN[C@H](C(=O)N[C@H](C(=O)N(C)[C@H](/C=C(\C)C(=O)O)C(C)C)C(C)(C)C)C(C)(C)c1ccccc1 | -3.5%
CCCc1c(OCCCCc2nnn[nH]2)ccc(C(C)=O)c1O | 4.66%
CN(C)CCC(O)(c1ccccc1)c1ccccc1Cl (centres undefined) | 36.5%
CN1CCC(COc2cnc(-c3cccc(Cn4nc(-c5cccc(C#N)c5)ccc4=O)c3)nc2)CC1 | 17.5%
Fc1ccc(Cn2c(NC3CCNCC3)nc3ccccc32)cc1 | 6.44%
CCCC1C(=O)N2C(N(C)C)=Nc3ccc(C)cc3N2C1=O (centres undefined) | 67.9%
c1cc(-c2sc(-c3ccncc3)c(-c3ccncc3)c2-c2ccncc2)ccn1 | 17%
CCc1cccc(CC)c1NC(=O)N1Cc2[nH]nc(NC(=O)c3ccc(N4CCN(C)CC4)cc3)c2C1 | 7.27%
N#C[C@@H]1CCCN1C(=O)CNC12CC3CC(CC(O)(C3)C1)C2 | -7.44%
CC(C(=O)O)c1ccc(N2Cc3ccccc3C2=O)cc1 (centres undefined) | 94.7%
Nc1ccc(S(=O)(=O)O)cc1 | 9.02%
Cc1c(Nc2ncccc2C(=O)O)cccc1C(F)(F)F | 89.7%
CONC(=N)c1ccc(-c2ccc(-c3ccc(C(=N)NOC)cc3)o2)cc1 | 28.6%
COc1ccc2c(C(=S)N(C)CC(=O)O)cccc2c1C(F)(F)F | 8.32%
Cc1ccc(NC(=O)c2ccc(CN3CCN(C)CC3)cc2)cc1Nc1nc(-c2cccnc2)cs1 | 89.4%
CCCc1ncc(C[n+]2ccccc2C)c(N)n1 | -5.17%
COc1ccccc1N1CCN(CCCCNC(=O)c2ccc(-c3ccc(C(C)=O)cc3)cc2)CC1 | 1.38%
CC(=O)OC[C@H]1O[C@@H](n2ccc(=O)[nH]c2=O)[C@H](OC(C)=O)[C@@H]1OC(C)=O | 41.6%
C[C@@H]([C@H](C)O)[C@H](N)C(=O)O | -7.36%
CC12CCC(C(=O)N(CCCCN3CCN(c4ccccn4)CC3)C1=O)C2(C)C (centres undefined) | 4.93%
O=C(O)c1ccccn1 | 12.2%
CC(C)N(CCC(=O)c1ccc2ccccc2c1)Cc1ccccc1 | 59.8%
CCC(c1ccccc1)c1c(O)c2ccccc2oc1=O (centres undefined) | 16.2%
CC(=O)OCC(=O)[C@@]1(O)CC[C@H]2[C@@H]3CCC4=CC(=O)C=C[C@]4(C)[C@@]3(F)[C@@H](O)C[C@@]21C | 39.3%

SMILES | inhibition
c1ccc(-c2n[nH]cc2-c2ccnc3ccccc23)nc1 | -5.98%
Cc1c(C(=O)NN2CCOCC2)nn(-c2ccc(Cl)cc2Cl)c1-c1ccc(I)cc1 | 0.27%
CNC(=O)CN(CCN(CCN(CC(=O)O)CC(=O)NC)CC(=O)O)CC(=O)O | 17.5%
O=C(Nc1cccc2cccnc12)c1ccc(N2C(=O)[C@@H]3[C@H](C2=O)[C@@H]2C=C[C@H]3C2)cc1 | 56.2%
[K+] | 17.5%
CNc1cc2[nH]c(=O)n(-c3ccc(NC(=O)NS(=O)(=O)c4ccc(Cl)s4)cc3)c(=O)c2cc1F | 32.7%
COc1ccc(CNC(=O)c2sc3nc(C)cc(C)c3c2N)cc1 | 2.68%
CCCCC(=O)O[C@]1(C(=O)CO)CC[C@H]2[C@@H]3CCC4=CC(=O)CC[C@]4(C)[C@H]3[C@@H](O)C[C@@]21C | 55.9%
N#Cc1c(O)c2c(-c3ccc(-c4ccccc4O)cc3)csc2[nH]c1=O | 94.5%
CC1CCN(C(c2ccc(F)cc2)c2ccc(C(C)C(=O)O)cc2-c2ccc(C(F)(F)F)cc2)CC1 (centres undefined) | 27.9%
COC(=O)/C=C/c1cccc(N(Cc2ccc(-c3ccc(N(C)C)cc3)cc2)C(=O)C2CCCCC2)c1 | -3.18%
CCC(=O)NC[C@@H]1C[C@H]1c1cccc2c1CCO2 | -8.79%
Cc1cc(C)c(N)c(C#Cc2cccc(F)c2)n1 | 103%
C=C1NC[C@H](O)[C@@H](C(=O)O)N1 | -0.94%
N#C/C(=C\c1ccc(O)c(O)c1)C(=O)NCc1ccccc1 | 53%
Cc1noc(NS(=O)(=O)c2cccc3c(N(C)C)cccc23)c1C | 29.9%
O=C1Nc2ccccc2/C1=C1/Nc2ccccc2C1=O | 60.6%
CCOC(=O)C1=C(C)NC(c2ccccc2)=C(C(=O)OCc2ccc([N+](=O)[O-])cc2)C1C#Cc1ccccc1 (centres undefined) | -2.41%
C/N=C(/NC#N)NCCSCc1csc(NC(=N)N)n1 | 4.88%
O=c1c(O[C@@H]2O[C@H](CO)[C@H](O)[C@H](O)[C@H]2O)c(-c2ccc(O)c(O)c2)oc2cc(O)cc(O)c12 | 28.9%
CN(C(=O)CCCOc1ccc2[nH]c(=O)ccc2c1)C1CCCCC1 | -1.06%
N[C@@H](CCNCc1ccc(Cl)cc1)C(=O)N1CCCCC1 | 0.96%
CC(=O)N[C@@H](CSC/C=C(\C)CC/C=C(\C)CCC=C(C)C)C(=O)O | 19.5%
O=C(O)CN(CCN(CC(=O)O)CC(=O)O)CC(=O)O | -8.06%
COc1cc(OC)c2c(=O)[nH]c(-c3cc(C)c(OCCO)c(C)c3)nc2c1 | 80.1%
CCO/N=C(/C(=O)NC1C(=O)N2C(C(=O)O)=C(Sc3nc(-c4cc[n+](C)cc4)cs3)CS[C@H]12)c1nsc(NP(=O)(O)O)n1 (some centres undefined) | 20.6%

SMILES | inhibition
Cc1ccc2c(c1)C(=O)[C@]1(O)CCN(c3ccccc3)C1=N2 | -8.19%
CCN(CC)C(=S)S | 13.4%
CCCCCCCN(CC)CCCC(O)c1ccc(NS(C)(=O)=O)cc1 (centres undefined) | 30.4%
C=CCOc1ccc(CC(=O)O)cc1Cl | 9.47%
COc1ccc(/C=C/C(=O)Nc2ccccc2C(=O)O)cc1OC | 40.8%
Nc1ncnc2c1nc(Br)n2[C@@H]1O[C@@H]2COP(=O)(O)O[C@H]2[C@H]1O | 4.67%
Cn1ccnc1S | -0.6%
CN(N=O)C(=O)N[C@@H](C=O)[C@@H](O)[C@H](O)[C@H](O)CO | -1.89%
O=C1N=C(NCc2cccs2)S/C1=C\c1ccc2ncccc2c1 | 68.2%
O=C(c1ccc(/C=C/c2n[nH]c3ccccc23)cc1)N1CCNCC1 | 94.8%
CCCCCCCCCCCCCCCCCCCCCCCCCCCCO | 3.55%
CC1(C)CN2C(CS/C(=N\C3CCCCC3)NC3CCCCC3)=CSC2=N1 | 12.2%
C=CCN(C)CCCCCCOc1ccc(C(=O)c2ccc(Br)cc2)c(F)c1 | 8.93%
Nc1nc2ccc(OC(F)(F)F)cc2s1 | 72.9%
CCN(CC)CCCC(C)Nc1nc(C)cc(Nc2ccc3nc(C)cc(N)c3c2)n1 (centres undefined) | -7.44%
O=C(Cc1ccc(-c2ccc(OCCN3CCOCC3)cc2)cn1)NCc1ccccc1 | 9.75%
Cc1c(NC(=O)N2CCOCC2)ccc2c1c1ccccc1n2C(C)C | 21.6%
CCCCNc1nc(N)c2[nH]c(=O)n(Cc3ccc(OCCN(C)C)nc3)c2n1 | -9.47%
Nc1nc(Nc2ccccc2)nc2c1ncn2[C@@H]1O[C@H](CO)[C@@H](O)[C@H]1O | -2.75%
CC(CCCCC(=O)Nc1ccc(C(F)(F)F)cc1)NCCc1c[nH]cn1 (centres undefined) | 3.94%
O=C(NCc1ccc2c(c1)OCO2)c1c(Cl)cccc1Cl | 76.1%
Cc1cccc(/C=C/c2ccccc2)n1 | 100%
CN1C(=O)c2c(nn(Cc3ccc(-c4cccc(F)n4)cc3)c2Nc2ccccc2)N2C1=N[C@@H]1CCC[C@@H]12 | -2.77%
O[C@H]1[C@H](O)[C@@H](O)[C@H](O)[C@@H](O)[C@H]1O | 22.8%
CCOc1nc2cccc(C(=O)O)c2n1Cc1ccc(-c2ccccc2-c2nnn[nH]2)cc1 | -9.37%
NC(C(=O)O)c1nnn[nH]1 (racemic) | 4.47%

SMILES | inhibition
CCCCNNC(=O)c1ccc(Br)cc1 | 35.4%
c1ccc2c(c1)CCC[C@H]2Nc1nc2ccccc2[nH]1 | 96.9%
C=CCSCC1Nc2cc(Cl)c(S(N)(=O)=O)cc2S(=O)(=O)N1 (centres undefined) | 12%
CC(C)C[C@@H](C(=O)N[C@@H](Cc1ccc(OCc2ccccc2)cc1)C(=O)NC(C)(C)C)N(C)Cc1ccc(C(C)(C)C)cc1 | 10.7%
Ic1cc(-c2ccccc2)ncn1 | 25.2%
CCC[C@H](NC(=O)[C@@H]1[C@H]2CCC[C@H]2CN1C(=O)[C@@H](NC(=O)[C@@H](NC(=O)c1cnccn1)C1CCCCC1)C(C)(C)C)C(=O)C(=O)NC1CC1 | -8.83%
O=C(Nc1cc(-c2ccccc2)nn1-c1ccccc1F)c1ccc([N+](=O)[O-])cc1 | 73.6%
O=C1OC2(c3cc(I)c(O)c(I)c3Oc3c2cc(I)c(O)c3I)c2c(Cl)c(Cl)c(Cl)c(Cl)c21 | 69.2% and 74.6%
N/C(=N\C(=O)c1nc(Cl)c(N)nc1N)NCc1ccccc1 | 25.2%
CN1CCN(CCCN2c3ccccc3Sc3ccc(C(F)(F)F)cc32)CC1 | 59.5%
C/N=c1/nc(-c2ccccc2)n(-c2ccccc2)s1 | 83.4%
CC(=O)c1c(C)c2cnc(Nc3ccc(N4CCNCC4)cn3)nc2n(C2CCCC2)c1=O | 3.93%
CC(C)C[C@@H](C(=O)N[C@H](C(=O)OC1CCCC1)c1ccccc1)[C@H](O)C(=O)NO | -7.78%
C[C@H](NC(=O)Cc1cc(F)cc(F)c1)C(=O)N[C@H](C(=O)OC(C)(C)C)c1ccccc1 | 17.3%
O=c1cc(-c2ccc(O)cc2)oc2cc(O)cc(O)c12 | 97%
COc1ccc(C(=O)Nc2sc3c(c2C(N)=O)CCCC3)cc1OC | 31.6%
Nc1ccncc1N | 42.8%
Cc1ccc(NC(=O)c2ccc(CN3CCN(C)CC3)cc2)cc1Nc1nccc(-c2cccnc2)n1 | 36.3%
Cc1cc(OCCN2CCOCC2)nn1-c1ccc2ccccc2c1 | 10.2%
O=C(NCCCCCCNC(=O)ON=C1CCCCC1)ON=C1CCCCC1 | 40.7%
CCCCCCCCCCCCCCCC(=O)NCCO | 7.03%
COc1ccc(-c2cc(=O)c3c(O)cc(O)cc3o2)cc1O | 92.8%
CCCCN(CC)c1nc(C)nc2c1c(C)c(C)n2-c1c(C)cc(C)cc1C | 7.01%
CNC(=N)NC(=O)Nc1c(C)cccc1C | 27.8%
Cc1cc(O)c(C(C)C)cc1Cl | 35.2%
O=C(c1ccc2c(c1)OCO2)N1CCCCC1 | 21.9%
